# Source: PubChem BioAssay AID2283179 (EPA ToxCast)
# Results filed as inconclusive are left out. Calls of active or inactive are those of the source. The calls were made as follows: active = hit-call score of the fitted dose curve at least 0.9, where 1 is the maximum; inconclusive = response in the unintended direction; inactive = score below 0.9.
# Target: human Microtubule Affinity Regulating Kinase 1 (MARK1), MARK1 (gene 4139) (UniProt Q9P0L2)
# Assay: NVS_ENZ_hMARK1: NovaScreen (NVS) Enzymatic Assay for human Microtubule Affinity Regulating Kinase 1 (MARK1)
# Method: NVS_ENZ_hMARK1 is a biochemical, single-readout assay that uses extracted gene-proteins in a cell-free assay. Measurements were taken 1 hour after chemical dosing in a 384-well plate.NVS_ENZ_hMARK1 is one of one assay component(s) measured or calculated from the NVS_ENZ_hMARK1 assay. It is designed to make measurements of enzyme activity, a form of enzyme reporter, as detected with fluorescence intensity signals by Fluorescence and electrophoretic mobility shift technology.Data from the assay component NVS_ENZ_hMARK1 was analyzed into 1 assay endpoint. This assay endpoint, NVS_ENZ_hMARK1, was analyzed in the positive analysis fitting direction relative to DMSO as the negative control and baseline of activity. Using a type of enzyme reporter, loss-of-signal activity can be used to understand changes in the enzymatic activity as they relate to the gene MARK1. Furthermore, this assay endpoint can be referred to as a primary readout, because this assay has produced multiple assay endpoints where this one serves a enzymatic activity function. To generalize the intended target to other relatable targets, this assay endpoint is annotated to the kinase intended target family, where the subfamily is serine/threonine kinase.
# Binding assays used specific radioligands (tritiated, iodinated) with non-radioactive competitive displacement ligands in agonist or antagonist protocols (as indicated) and various reference compounds and inhibitors to titrate specific binding to receptors and transporters. Most enzyme assays (CYPs, kinases, phosphatases, proteases, HDACs) used recombinant protein and specific substrates (fluorescence mostly, some colorimetric and radioactive) and inhibitors, followed by a biochemical separation of substrate and product. All assays for the biochemical HTS were initially run in duplicate at a single concentration (10 uM for CYP450 assays and 25 uM for all others). Assay-chemical combinations meeting a pre-defined threshold (e.g., 30% inhibition and other criteria defined below) were then run in singleton concentration-response format with maximum concentration of 20 uM for CYPs and 50 uM for all others. Each assay was run with positive and negative controls, and concurrent controls on every plate. The follow-up (secondary) screen tested active chemical-pairs in concentration series, as well as a few additional assays not tested in the primary screen, some selected negative inactives, and several cases re-run in the concentration series for confirmatory purposes.
# human Microtubule Affinity Regulating Kinase 1 (MARK1), MARK1 (gene 4139), sequence (Q9P0L2 whole entry, looked up): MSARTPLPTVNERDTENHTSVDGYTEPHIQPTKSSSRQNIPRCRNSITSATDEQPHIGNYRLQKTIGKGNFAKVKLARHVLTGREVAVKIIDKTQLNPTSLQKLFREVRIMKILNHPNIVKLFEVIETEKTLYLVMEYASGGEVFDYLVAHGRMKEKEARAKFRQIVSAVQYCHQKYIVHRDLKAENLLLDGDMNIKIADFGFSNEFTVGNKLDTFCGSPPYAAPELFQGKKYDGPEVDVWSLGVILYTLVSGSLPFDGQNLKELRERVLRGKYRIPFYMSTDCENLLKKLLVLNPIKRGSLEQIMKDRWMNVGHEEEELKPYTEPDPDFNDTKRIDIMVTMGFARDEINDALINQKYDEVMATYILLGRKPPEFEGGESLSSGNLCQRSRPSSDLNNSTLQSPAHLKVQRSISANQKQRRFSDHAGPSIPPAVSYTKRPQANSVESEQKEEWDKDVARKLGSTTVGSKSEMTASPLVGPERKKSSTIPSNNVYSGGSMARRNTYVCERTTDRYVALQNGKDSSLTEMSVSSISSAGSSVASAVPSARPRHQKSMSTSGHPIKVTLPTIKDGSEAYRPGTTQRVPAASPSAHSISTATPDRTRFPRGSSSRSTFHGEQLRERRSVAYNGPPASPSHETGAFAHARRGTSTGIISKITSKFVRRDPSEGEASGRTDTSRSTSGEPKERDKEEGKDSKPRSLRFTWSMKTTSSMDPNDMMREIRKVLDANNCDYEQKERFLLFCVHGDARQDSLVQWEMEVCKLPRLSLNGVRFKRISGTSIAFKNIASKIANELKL
SMILES,outcome,AC50
CNC(=S)S,inactive,–
CCOP(=O)(OCC)Oc1nc(Cl)c(Cl)cc1Cl,inactive,–
COP(=S)(OC)Oc1nc(Cl)c(Cl)cc1Cl,inactive,–
CCOP(=S)(OCC)Oc1nc(Cl)n(C(C)C)n1,inactive,–
Nc1c(Cl)cc([N+](=O)[O-])cc1Cl,inactive,–
COc1nc(C)nc(NC(=O)NS(=O)(=O)c2ccccc2CCC(F)(F)F)n1,inactive,–
CN(C)[C@@H]1C(=O)C(C(N)=O)=C(O)[C@@]2(O)C(=O)C3=C(O)c4c(O)cccc4[C@@](C)(O)[C@H]3[C@H](O)[C@@H]12,–,18 µM (active)
N#CSCSC#N,inactive,–
O=C(O)C(F)(F)C(F)(F)C(F)(F)C(F)(F)C(F)(F)C(F)(F)C(F)(F)F,inactive,–
CCNC(=O)NC(=O)C(C#N)=NOC,inactive,–
COC(=O)c1ccccc1S(=O)(=O)NC(=O)N(C)c1nc(C)nc(OC)n1,inactive,–
O=S(=O)(O)C(F)(F)C(F)(F)C(F)(F)C(F)(F)C(F)(F)C(F)(F)C(F)(F)C(F)(F)F,–,36.8 µM (active)
